Sampled rows, rich in hits. Any-hit rate of the full collection: about 3%.
KDM5B inh = inhibitors of human KDM5B histone demethylase; Q9UGL1; KDM5B demethylase, FDH-coupled NADH fluorescence (FDH is formaldehyde dehydrogenase); Potency, µM (titrated, usually from 57.7 µM), most hits filed as inhibitors; hit rate 2.6% among 220,000; also: potency is read from the fitted curve at half-maximal effect; 0% is about no effect; nearly all actives have a fitted effect of over 70% in size
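qHTS format, multiple compound concentrations. Buffer 50 mM HEPES pH 7.5/0.01% Tween-20; 200 nM KDM5BΔAP final; 10 min compound preincubation; substrate-mix levels 12.5 µM peptide, 25 µM α-KG, 0.25 mM NAD⁺; 30 min RT; ΔRFU.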
IP6K1 inhibitor = IP6K1 kinase inhibition. IP6K1 kinase, ADP-Glo luminescence, 2 h; hits give low values. hit rate 0.81% among 140,000. activity change, % (series mostly up to about 58 µM). Q92551. AID 1645851; in the data active = activity change below about -25%; also: % is scaled to controls: 0 for no effect and ±100 for the full control effect
Target sequence (Q92551 whole entry, looked up): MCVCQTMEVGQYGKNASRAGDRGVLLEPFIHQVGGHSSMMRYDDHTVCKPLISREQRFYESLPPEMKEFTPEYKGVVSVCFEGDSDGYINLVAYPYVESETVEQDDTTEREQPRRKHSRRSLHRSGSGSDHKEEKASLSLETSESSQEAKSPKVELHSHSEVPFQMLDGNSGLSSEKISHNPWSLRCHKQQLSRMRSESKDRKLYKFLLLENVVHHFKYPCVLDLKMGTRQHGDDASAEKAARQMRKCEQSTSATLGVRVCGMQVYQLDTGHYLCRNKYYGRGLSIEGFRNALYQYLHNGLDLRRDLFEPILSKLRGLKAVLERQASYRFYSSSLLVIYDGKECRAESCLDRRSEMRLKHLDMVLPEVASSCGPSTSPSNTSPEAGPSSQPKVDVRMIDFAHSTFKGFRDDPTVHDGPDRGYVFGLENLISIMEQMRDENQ
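ADP-Glo luminescence measures ADP made by human IP6K1 during a 2 h RT reaction with ATP/IP6 (mix at 1.3 mM/130 uM); top library doses 57.5 and 19.1 uM final.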
SNCA expr inhib = inhibitors of alpha-synuclein (SNCA) gene expression | Potency, µM (top dose mostly 57.2 µM), for the others: at the highest dose activity change, negative = inhibition, most hits filed as inhibitors | hit rate 0.17% among 140,000 | AID 1671194 | HEK-293 SNCA-luciferase knock-in, luminescence, 24 h;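 also: potency is read from the fitted curve at half-maximal effect; plate controls were DMSO cells for no effect and cell-free wells for full effect; nearly all actives have a fitted effect of over 45% in size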
SNCA viab count = reduces viability of HEK-293 SNCA reporter cells; HEK-293-SNCA-luc viability, GF-AFC fluorescence, 24 h; Potency, µM (series often up to 57.1 µM), for inactives: top-dose activity change, negative = cytotoxicity, hits mostly cytotoxic; hit rate 0.12% among 150,000;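 also: potency is read from the fitted curve at half-maximal effect; 0% = DMSO-treated cells and -100% = medium-only wells without cells; nearly all actives have a fitted effect of over 30% in size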
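HEK-293-SNCA-luc cells (1500/well) plated 24 h, then exposed 24 h to a dilution series; GF-AFC added 30 min at 37C, fluorescence 405/540 nm; normalised to medium-only and DMSO wells, Hill fit.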
Active calls of the source: *; i = inactive; ? = inconclusive; . = not tested or not shown; [ ] = remark or other dose. Unless noted, calls follow the shape of the dose curve; as a rule, active = well fitted curve in the direction sought with a large enough effect; inconclusive = small, poorly fitted or top-dose-only effect, or another doubt; inactive = no such curve, though single readings can be large; an effect the other way counts as inactive or inconclusive.

SMILES	KDM5B inh	IP6K1 inhibitor	SNCA expr inhib	SNCA viab count
CC(C)(C)NS(=O)(=O)c1ccccc1-c1nc(N)nc2c1CCC2	22.4µM*	2.9	6.3%	8.2%
CCOCC1(C)COc2ccc(C(=O)Nc3ccc(Cl)cc3)cc2N1 (stereo unspecified)	28.2µM*	-11.8	-9.5%[87.6 µM]	-15.5%[87.6 µM]
CN(Cc1cccnc1)C(=O)CCC[C@@H]1[C@H]2CCCN3CCC[C@@H](CN1Cc1cccnc1)[C@@H]23	22.4µM*	5.2	-8.9%	6.4%
COc1ccccc1-c1cnc(Nc2ccc(Cl)cn2)c2c1CCO2	35.5µM*	-9.3	35.3%[87.6 µM]	7.9%[87.6 µM]
COc1ccc(Nc2ncc(-c3ccccc3OC)c3c2OCC3)cc1	35.5µM*	-8.0	38.3%[87.6 µM]	?
CCN(CC)c1cc(CCC(=O)N(C)Cc2ccccc2)ccn1	22.4µM*	17.9	-23.3%	0.3%
COCCn1cnnc1CCNC(=O)c1oc2cc(OC)ccc2c1C	28.2µM*	10.8	-4.2%	5.2%
Cc1nn(CC(=O)NCC2CCCO2)c(=O)c2nc(-c3ccccc3)sc12 (stereo unspecified)	31.6µM*	0.9	0.9%	3.4%
COc1nccnc1NC1CCN(C(=O)c2cnccn2)CC1	?	0.8	2.4%	-4.0%
COc1ccc(F)cc1-c1cccc(C(=O)NCC(=O)NC2CCN(Cc3ccccc3)CC2)c1	.	1.7	.	.
CC(C)NC(=O)c1nc(-c2ccc(Cl)cc2Cl)c2cnccn12	79.4µM*	-10.9	-28.2%	0.0%
O=C(NCCc1ccc(Cl)cc1)c1nc2cccnc2n(CCc2ccccc2)c1=O	.	0.7	?	-4.2%
COc1ccc(-c2cnc3[nH]cc(CC(=O)NCCc4ccccn4)c3c2)cc1	35.5µM*	-21.1	1.9%[87.6 µM]	9.7%[87.6 µM]
CC(=O)Nc1cccc(-c2cnc3n[nH]c(-c4ccc(F)cc4C)c3n2)c1	35.5µM*	17.2	?	13.9%[87.6 µM]
CC(C)c1noc([C@@H]2Cc3nc[nH]c3CN2Cc2ccc(F)cc2)n1	28.2µM*	-9.8	19.6%[87.6 µM]	7.0%[87.6 µM]
O=C(NC1CC1)c1ccc2oc(-c3ccncc3)nc2c1	.	-7.4	71.0%[87.6 µM]	6.4%[87.6 µM]
COC(=O)N1CCN(c2ccc3nnc(-c4ccccc4)n3n2)CC1	.	4.3	.	.
COc1cc(F)ccc1-c1ccnc2nc(Cc3ccc(F)cc3)nn12	28.2µM*	11.7	-11.1%	2.4%
COc1ccccc1-c1cccc(CN2CCCC(C(=O)N3CCCCC3)C2)c1 (stereo unspecified)	.	-6.8	-6.4%	-13.8%
CCn1c2c(c(=O)n3ncc(C(=O)Nc4cc(Cl)ccc4OC)c13)CN(Cc1ccc(OC)cc1)CC2	?	-13.9	?	-7.9%
COc1ccccc1-c1nc(C(=O)N2CCCC2)n2ccncc12	?	-19.3	-17.3%	7.1%
COc1ccc(C(=O)NC2CCCN(c3ccc4nnc(C)n4n3)C2)cc1 (stereo unspecified)	.	-1.7	.	.
CCN1C(=O)CCN(Cc2cn(C)c3ccccc23)CC12CCOCC2	.	3.7	-0.9%	2.8%
COc1ccccc1CCC(=O)N[C@@H]1CN(c2ncccn2)C[C@H]1CN(C)C	31.6µM*	3.0	2.2%	-8.6%
Cc1ccc(-c2ccc3nnc(CNC(=O)C4CCCCC4)n3n2)cc1	?	48.1	-3.2%	9.1%
SMILES	KDM5B inh	IP6K1 inhibitor	SNCA expr inhib	SNCA viab count
COC(=O)[C@@H]1Cc2ncn(Cc3ccc(Cl)cc3)c2CN1Cc1cccs1	28.2µM*	-7.7	-22.0%[87.6 µM]	-12.5%[87.6 µM]
CCOc1ccc(S(=O)(=O)n2c(C)nc3ccccc32)cc1	.	-3.3	.	28.9%[23.9 µM]
CC1(CNc2ccccc2)COc2ccc(C(=O)NC3CCC(O)CC3)cc2N1 (stereo unspecified)	?	2.2	-2.4%[87.6 µM]	2.6%[87.6 µM]
CSc1ccc(-c2cccc(CN3CCC(NC(=O)c4ccccc4F)CC3)c2)cc1	.	3.2	.	.
COc1cccc(CC(=O)N2CCC3(CC2)CN(c2ncccn2)CC3CO)c1 (stereo unspecified)	?	5.4	-20.6%	13.1%
O=C(Nc1ccc(F)cc1)c1c[nH]c2cccnc12	i	14.7	78.0%[87.6 µM]	?
COc1ccccc1-c1nc(C(=O)NCc2cccnc2)n2ccncc12	79.4µM*	-9.2	52.6%	6.3%
Cc1noc(C)c1-c1cc2c(cc(C)n2CCN(C)C)c(-c2ccc(CO)cc2)n1	25.1µM*	21.4	10.1%[87.6 µM]	-11.1%[87.6 µM]
COc1ccc(-c2cc(C(=O)NCc3cccc(C(F)(F)F)c3)c3cnn(C)c3n2)cc1	.	0.1	-3.0%	0.5%
CNC(=O)c1cc(-c2cnn(C)c2)cc2c1OCCN2Cc1cccnc1	39.8µM*	-10.8	33.1%[87.6 µM]	-2.3%[87.6 µM]
CS(=O)(=O)c1ncc(Cl)c(C(=O)N2CCN(c3cccc(Cl)c3)CC2)n1	i	-25.7*	?	?
Cc1nn(-c2ccccc2)c2c1C(C(C)C)N(C1CCN(C(=O)c3ccc(F)cc3)CC1)C2=O (stereo unspecified)	.	11.3	.	.
CCN1CCN(C(=O)C2CCCN(Cc3cccnc3)CCC(=O)NCC2)CC1 (stereo unspecified)	i	6.4	-14.7%	-12.2%
COc1ccc(-c2ccc3c(c2)C(=O)N2CC[C@H](NC(=O)c4cccs4)[C@H]2C(=O)N3)c(OC)c1	28.2µM*	0.1	-14.9%	-7.3%
COc1ccc(-c2onc(C)c2C(=O)NCCSCc2ccco2)cc1	22.4µM*	7.2	12.4%	20.8%
CC(=O)N1C[C@@H]2CCCN3CCC[C@@H]([C@H]23)[C@H]1CCCC(=O)N1CCN(c2ccc(F)cc2)CC1	i	3.4	10.5%	0.0%
CNC(=O)c1cc(-c2ccnc(NC(C)=O)c2)cc2c1OCCN2Cc1cccnc1	39.8µM*	-12.1	57.0%[87.6 µM]	-0.4%[87.6 µM]
O=S(=O)(c1ccccc1)N1CCN(c2ccc3nnc(-c4ccccc4)n3n2)CC1	.	3.5	.	.
Cc1ccc2c(C(=O)N3CCN(c4ccccc4)CC3)cc(NC(=O)C(C)C)cc2n1	?	27.3	?	-4.4%
CCc1ccc(NC(=O)Cn2c(-c3cccc(Cl)c3)nc(C)c(CCO)c2=O)cc1	i	1.4	-0.9%	-25.4%
COc1ncccc1-c1cnc2[nH]cc(CC(=O)NCc3ccco3)c2c1	35.5µM*	-19.1	14.4%[87.6 µM]	-8.8%[87.6 µM]
O=C(NCCc1ccc(Cl)cc1)c1nc(-c2ccc(Cl)cc2)c2ccccn12	25.1µM*	11.7	0.7%	10.8%
COc1ccccc1-c1ccc(CN2CCCCC2C(=O)N(C)C)cc1 (stereo unspecified)	.	11.4	.	.
COC(=O)[C@@H]1Cc2ncn(Cc3ccc(Cl)cc3)c2CN1CCCc1ccccc1	35.5µM*	-16.4	?	?
Cc1ccc2c(n1)OC(COc1ccccc1)CN(Cc1cccc(F)c1)C2=O (stereo unspecified)	.	-6.7	?	-11.0%[23.9 µM]
CN1CCC2(C1)CN(Cc1ccccc1)c1ccc(C(=O)NCc3cccs3)cc12 (stereo unspecified)	35.5µM*	2.1	15.0%[87.6 µM]	6.4%[87.6 µM]
Cc1nn(-c2ccccc2)c2c1C(C)N(C1CCCN(C(=O)c3ccccc3Cl)C1)C2=O (stereo unspecified)	.	-0.2	.	.

Screens (PubChem)
